# Reference: PMC7862700, “An all-to-all approach to the identification of sequence-specific readers for epigenetic DNA modifications on cytosine”
# Assays:
# Experiment in all cases: DAPPL (digital affinity profiling via proximity ligation, sequencing); 10 mM Tris-HCl pH 7.5, 50 mM NaCl, 1 mM DTT, 4% glycerol, room temperature, 30 min; GST-TFs on glutathione beads, 16-mer random dsDNA library, 0.1% formaldehyde crosslink after washing; high values mean tight binding
# Settings in all cases: protein: recombinant; tags: N-terminal GST; dsDNA, one strand shown
# FLI1 = biological target: T1, FLI1 (Homo sapiens, UniProt Q01543 1-452)
# T1 sequence: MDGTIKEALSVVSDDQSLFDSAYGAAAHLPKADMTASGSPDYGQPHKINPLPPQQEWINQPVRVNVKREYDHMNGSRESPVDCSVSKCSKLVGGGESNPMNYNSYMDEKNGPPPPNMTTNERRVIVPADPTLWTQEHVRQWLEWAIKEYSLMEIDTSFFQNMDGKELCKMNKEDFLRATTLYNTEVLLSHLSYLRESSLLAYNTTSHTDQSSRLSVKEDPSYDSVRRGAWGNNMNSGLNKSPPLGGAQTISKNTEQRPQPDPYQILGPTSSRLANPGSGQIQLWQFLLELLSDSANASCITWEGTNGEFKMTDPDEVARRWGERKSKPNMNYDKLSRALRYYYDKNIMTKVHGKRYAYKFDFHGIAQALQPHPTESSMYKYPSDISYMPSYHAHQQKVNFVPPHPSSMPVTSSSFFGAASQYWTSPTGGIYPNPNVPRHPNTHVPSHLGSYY
# Outline: (§1)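 In yeast, human transcription factors were expressed with a GST fusion, then pulled down on glutathione beads and given DNA barcodes. Pooled with a tag-only sample, they were exposed to 200 nmole of a 16-mer random double-stranded DNA library (Tris/NaCl/DTT/glycerol buffer, room temperature, 30 min), washed, crosslinked with 0.1% formaldehyde, proximity-ligated using BsaI/T4 ligase for 1 h at 37 °C, PCR-amplified and read on an Illumina NextSeq500. Each hexamer's frequency of reads for a factor, divided by the matching frequency for the tag-only sample, gives the binding signal.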
# ELK1 = biological target: T2, ELK1 (Homo sapiens, UniProt P19419 1-428)
# T2 sequence: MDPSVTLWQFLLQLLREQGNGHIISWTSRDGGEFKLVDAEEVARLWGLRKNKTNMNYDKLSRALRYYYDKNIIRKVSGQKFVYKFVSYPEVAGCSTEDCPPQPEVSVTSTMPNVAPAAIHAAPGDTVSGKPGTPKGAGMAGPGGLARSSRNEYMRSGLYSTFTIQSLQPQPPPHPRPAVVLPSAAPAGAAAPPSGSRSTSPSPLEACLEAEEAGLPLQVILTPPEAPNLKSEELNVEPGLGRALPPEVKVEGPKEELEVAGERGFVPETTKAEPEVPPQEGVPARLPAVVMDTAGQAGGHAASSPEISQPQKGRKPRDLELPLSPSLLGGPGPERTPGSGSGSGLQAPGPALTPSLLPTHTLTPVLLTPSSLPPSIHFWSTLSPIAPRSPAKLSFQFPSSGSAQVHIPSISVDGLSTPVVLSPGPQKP
# Outline: as §1
# GABPA = biological target: T3, GABPA (Homo sapiens, UniProt Q06546 1-454)
# T3 sequence: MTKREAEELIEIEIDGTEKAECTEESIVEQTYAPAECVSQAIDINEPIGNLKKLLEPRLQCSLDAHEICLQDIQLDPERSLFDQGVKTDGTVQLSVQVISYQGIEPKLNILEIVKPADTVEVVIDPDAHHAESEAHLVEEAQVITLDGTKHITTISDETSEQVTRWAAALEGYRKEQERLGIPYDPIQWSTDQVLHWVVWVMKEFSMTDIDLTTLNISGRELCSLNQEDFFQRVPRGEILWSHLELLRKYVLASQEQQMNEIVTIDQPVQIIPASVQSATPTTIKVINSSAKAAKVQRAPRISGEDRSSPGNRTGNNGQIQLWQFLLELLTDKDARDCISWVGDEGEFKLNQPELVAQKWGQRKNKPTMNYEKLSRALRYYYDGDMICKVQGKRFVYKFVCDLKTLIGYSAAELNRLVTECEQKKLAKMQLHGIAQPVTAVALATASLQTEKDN
# Outline: as §1
# ERG = biological target: T4, ERG (Homo sapiens, UniProt P11308 1-479)
# T4 sequence: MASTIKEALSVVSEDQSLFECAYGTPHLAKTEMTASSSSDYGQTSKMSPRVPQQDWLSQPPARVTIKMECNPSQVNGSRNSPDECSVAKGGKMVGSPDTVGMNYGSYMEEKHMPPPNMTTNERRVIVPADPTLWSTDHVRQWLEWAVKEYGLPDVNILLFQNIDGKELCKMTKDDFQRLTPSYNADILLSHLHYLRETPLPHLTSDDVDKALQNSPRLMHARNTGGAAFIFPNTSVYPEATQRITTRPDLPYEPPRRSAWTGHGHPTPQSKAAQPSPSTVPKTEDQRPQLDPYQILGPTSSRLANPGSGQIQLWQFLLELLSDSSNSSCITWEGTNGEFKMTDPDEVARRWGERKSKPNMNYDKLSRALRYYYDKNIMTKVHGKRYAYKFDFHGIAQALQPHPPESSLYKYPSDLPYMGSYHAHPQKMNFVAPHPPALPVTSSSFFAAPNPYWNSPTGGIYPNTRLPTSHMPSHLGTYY
# Outline: as §1
# ELF1 = ELF1 (Homo sapiens, UniProt P32519 1-619)
# Outline: as §1
# EHF = biological target: T5, EHF (Homo sapiens, UniProt Q9NZC4 1-300)
# T5 sequence: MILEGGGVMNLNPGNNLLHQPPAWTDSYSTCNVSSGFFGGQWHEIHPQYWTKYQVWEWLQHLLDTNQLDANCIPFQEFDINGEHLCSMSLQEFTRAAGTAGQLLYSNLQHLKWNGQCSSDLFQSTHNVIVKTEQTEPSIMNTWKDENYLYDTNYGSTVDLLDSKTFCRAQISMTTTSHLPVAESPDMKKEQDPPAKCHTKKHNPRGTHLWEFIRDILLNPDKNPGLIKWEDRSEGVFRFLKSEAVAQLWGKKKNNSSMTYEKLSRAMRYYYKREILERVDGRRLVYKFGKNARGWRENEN
# Outline: as §1
# SPI1 = SPI1 (Homo sapiens, UniProt P17947 1-270)
# Outline: as §1
# SPIB = SPIB (Homo sapiens, UniProt Q01892 1-262)
# Outline: as §1
# ELK3 = biological target: T6, ELK3 (Homo sapiens, UniProt P41970 1-407)
# T6 sequence: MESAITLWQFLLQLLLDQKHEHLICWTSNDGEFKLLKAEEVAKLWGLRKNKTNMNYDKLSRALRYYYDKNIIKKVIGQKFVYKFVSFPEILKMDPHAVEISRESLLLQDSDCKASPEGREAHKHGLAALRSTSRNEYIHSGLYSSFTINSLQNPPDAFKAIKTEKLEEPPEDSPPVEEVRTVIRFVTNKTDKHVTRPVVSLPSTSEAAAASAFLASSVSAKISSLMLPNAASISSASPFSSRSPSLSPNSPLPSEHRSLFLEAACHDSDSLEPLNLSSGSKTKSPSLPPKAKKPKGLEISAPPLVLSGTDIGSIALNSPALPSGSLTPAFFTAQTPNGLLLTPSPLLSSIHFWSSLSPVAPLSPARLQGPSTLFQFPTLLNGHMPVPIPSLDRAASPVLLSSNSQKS
# Outline: as §1
# Sequence of SPIB (Q01892 whole entry): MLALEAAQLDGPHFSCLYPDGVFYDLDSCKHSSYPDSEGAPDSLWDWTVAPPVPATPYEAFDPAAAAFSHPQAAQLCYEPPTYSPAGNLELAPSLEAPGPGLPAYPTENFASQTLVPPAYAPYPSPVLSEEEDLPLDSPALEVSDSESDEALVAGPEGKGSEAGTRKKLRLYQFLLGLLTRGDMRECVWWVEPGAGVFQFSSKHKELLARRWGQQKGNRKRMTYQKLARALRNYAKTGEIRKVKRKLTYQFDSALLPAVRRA
# Sequence of ELF1 (P32519 whole entry): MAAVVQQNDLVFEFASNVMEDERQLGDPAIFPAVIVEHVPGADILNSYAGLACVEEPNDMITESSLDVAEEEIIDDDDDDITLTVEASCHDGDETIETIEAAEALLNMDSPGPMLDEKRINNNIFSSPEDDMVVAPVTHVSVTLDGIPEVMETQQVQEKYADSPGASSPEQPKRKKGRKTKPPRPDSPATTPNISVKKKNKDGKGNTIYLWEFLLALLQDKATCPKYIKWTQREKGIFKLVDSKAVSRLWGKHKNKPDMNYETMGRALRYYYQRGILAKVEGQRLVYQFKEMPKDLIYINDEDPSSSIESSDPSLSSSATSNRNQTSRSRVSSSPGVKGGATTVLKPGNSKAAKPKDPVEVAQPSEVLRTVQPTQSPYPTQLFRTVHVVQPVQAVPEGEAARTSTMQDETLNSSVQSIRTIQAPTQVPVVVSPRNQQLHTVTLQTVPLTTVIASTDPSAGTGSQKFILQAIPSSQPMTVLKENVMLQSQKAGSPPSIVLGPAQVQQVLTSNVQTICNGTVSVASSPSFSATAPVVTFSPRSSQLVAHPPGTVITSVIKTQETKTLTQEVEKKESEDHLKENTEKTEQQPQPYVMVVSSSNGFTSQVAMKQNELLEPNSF
sequence,measurement,setting,value
CTCTCG,binding signal,FLI1,"1.42 fold enrichment (6-mer frequency, TF over GST control)"
same,binding signal,ELK1,"1.34 fold enrichment (6-mer frequency, TF over GST control)"
same,binding signal,GABPA,"1.37 fold enrichment (6-mer frequency, TF over GST control)"
same,binding signal,ERG,"1.44 fold enrichment (6-mer frequency, TF over GST control)"
same,binding signal,ELF1,"1.49 fold enrichment (6-mer frequency, TF over GST control)"
same,binding signal,EHF,"1.31 fold enrichment (6-mer frequency, TF over GST control)"
same,binding signal,SPI1,"1.45 fold enrichment (6-mer frequency, TF over GST control)"
same,binding signal,SPIB,"1.37 fold enrichment (6-mer frequency, TF over GST control)"
same,binding signal,ELK3,"1.47 fold enrichment (6-mer frequency, TF over GST control)"
